Shn3 inh set2: reduces Shn3 3'UTR luciferase signal in osteoblasts; 360,000 compounds, 0.52% hits; inhibition, % at 12.5 µM; Clone20 osteoblast Shn3 3'UTR firefly luciferase, 24 h;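 active = mean inhibition of at least 75% with every replicate also reaching 75%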
Peg3 promoter: Peg3 promoter activity inhibition; HeLa PEG-Prom luciferase reporter, luminescence, overnight; inhibition, % at 20 µM; 360,000 compounds, 1.7% hits;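 active = inhibition of at least 50% at 20 µM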
CF NFkB inh: cystic fibrosis NF-kB activation inhibition. AID 588850. 360,000 compounds, 0.86% hits. inhibition, % at 5 µM. KKLEB NF-kB-GFP reporter, PAF-induced, GFP fluorescence overnight;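 active = at least 50% inhibition at 5 µM, scaled per plate between neutral and stimulator controls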;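 note: PAF is a Pseudomonas aeruginosa culture filtrate used as stimulus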
LMP1 NFkB inh: Epstein-Barr LMP1 NF-kappaB reporter inhibition; LMP1-induced NF-kappaB luciferase reporter cells, luminescence; inhibition, % at 12.5 µM; 350,000 compounds, 0.69% hits; AID 504558; in the data active = inhibition above about 41%
HIF-2a inh: inhibitors of HIF-2a; inhibition, % at 18.8 µM; 360,000 compounds, 0.72% hits; 786-0 RCC cells HIF-2a reporter, luciferase luminescence, overnight; AID 624352;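 active = inhibition of the luminescence signal of 40% or more relative to plate controls, in a single-dose primary screen at 18.75 µM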
KKLEB tox: counter-screen for CF NF-kB inhibitors: cytotoxicity; KKLEB CF airway cells viability, ATPlite luminescence, overnight; hits give low values; cells stimulated with P. aeruginosa culture filtrate; activity change (cytotoxicity), % at 5 µM; 360,000 compounds, 0.36% hits; AID 602141;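 active = corrected activity change at or below -50% at 5 µM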
Hits are given with their value; n = inactive; x = no result shown. In the library only some 2.9% were active in any assay of this set; here they are far more common.

SMILES | Shn3 inh set2 | Peg3 promoter | CF NFkB inh | LMP1 NFkB inh | HIF-2a inh | KKLEB tox
O=C(Nc1nc2ccccc2[nH]1)c1cccs1 | n | n | n | n | n | n
O=C(CN1C(=O)CCOc2ccccc21)Nc1ccc(Cl)c(S(=O)(=O)N2CCOCC2)c1 | n | n | n | 42 | n | n
CC(=O)OCC(=O)C1CCC2C3CCC4=CC(=O)C=CC4(C)C3CCC12C (centres undefined) | n | n | n | n | n | n
CN(C)CCCN(C(=O)c1ccc2c(c1)CCCC2)c1nc2ccc(Cl)cc2s1 | n | 108 | n | n | n | n
Cc1cc(O)c(-c2cc(O)c(C)cc2O)cc1O | n | 70 | n | n | n | n
CC(=O)c1ccc(N(CC(=O)NC2CCCCC2)C(=O)CNC(=O)c2ccco2)cc1 | n | n | n | n | n | n
Cc1ccccc1NC(=O)CN1C(=O)S/C(=C\c2cccn2-c2cccc(C(=O)O)c2)C1=O | n | n | n | 74 | n | n
COC(=O)Nc1nc2ccc(C(=O)c3cccs3)cc2[nH]1 | n | n | 60 | n | n | n
COC(=O)c1ccccc1NC(=O)Nc1ccc(C(=O)N2CCCC2)cc1 | n | 58.1 | n | n | n | n
C/C(=N\Nc1ccc2nncn2n1)c1ccco1 | n | n | n | n | n | n
C(#Cc1ccccc1)C[N+]1(CC#Cc2ccccc2)CCCCC1 | 86.0 | n | n | n | n | n
CC1=C(CC(=O)c2ccccc2)C(=O)c2ccccc2C1=O | n | n | 77 | n | n | n
COCCOC(=O)c1[nH]c2c(c1C)C(=O)CC(c1cc(OC)c(OC)c(OC)c1)C2 (centres undefined) | n | n | n | n | n | n
Cc1cc(C2CCCCC2)n(O)c(=O)c1 | n | 51 | n | n | n | n
O=C1C=C(c2cc3ccccc3s2)CCC1 | n | n | n | 51 | n | n
CC(C)OC(=O)c1ccccc1C(=O)c1ccc(N)c([N+](=O)[O-])c1 | n | n | n | n | n | n
O=C1NC[C@@H](CCCCN2C[C@H](Cc3ccc(O)cc3)N(CC3CCCCC3)C(=O)C2=O)N(CCC2CCCCC2)C1=O | x | x | x | x | n | x
O=C(N/N=C/c1ccccc1O)c1cccc2ccccc12 | n | n | n | n | n | n
COc1ccc(N(CCC#N)S(=O)(=O)c2cccc3nsnc23)cc1 | n | n | n | n | n | n
Cc1ccc(/C=N/N2CCN(Cc3ccccc3)CC2)cc1 | n | n | n | n | n | n
CC(CN1CCOCC1)OC(=O)c1ccc(Br)cc1 (centres undefined) | n | n | n | n | n | n
OCCN(CCO)c1ccc2ccccc2c1 | n | n | n | n | n | n
CCOC(=O)C1CCN(C(=O)c2ccc(OCC(=O)Nc3cccc(C(F)(F)F)c3)c(OC)c2)CC1 | 89 | n | n | n | n | n
O=C(CCl)Nc1ccc(N=Nc2ccccc2)cc1 | n | 107 | n | n | n | n
Cc1cc(C)n(-c2ncnc3sc4c(c23)CC(C)CC4)n1 (centres undefined) | n | n | n | n | n | n
SMILES | Shn3 inh set2 | Peg3 promoter | CF NFkB inh | LMP1 NFkB inh | HIF-2a inh | KKLEB tox
COc1cc(NC(=S)N2CCN(CCO)CC2)cc(OC)c1 | n | n | n | 69.1 | n | n
COC(=O)c1ccc(N=c2sc(C(=O)OC)cc(=O)n2C)cc1 | n | n | n | n | n | n
CC(C)N=c1cc2n(-c3ccc(Cl)cc3)c3ccccc3nc-2cc1Nc1ccc(Cl)cc1 | n | 101 | 92 | n | n | n
COc1ccc(C=C(C(C)=O)C(=O)c2ccccc2)cc1 | n | n | n | x | n | n
O=C(/C=C/Nc1ccc(F)cc1F)c1cccs1 | n | n | n | n | n | -68
N=C1/C(=C\c2ccc(-c3ccc(C(=O)O)cc3)o2)C(=O)N=C2SC=C(c3ccccc3)N12 | n | n | 72 | n | n | n
CC(C)=NNc1nc2sc3c(c2c(=O)[nH]1)CC(C)(C)OC3 | n | n | n | n | n | n
O=C(Nc1ccc(Cl)cn1)C1CCN(c2ncnc3c2nc2n3CCCCC2)CC1 | n | n | n | n | n | n
Cc1c(C(=O)Nc2ccc(S(=O)(=O)N(C)C3CCN(C)CC3)cc2)oc2ccccc12 | n | 89 | n | n | n | n
CN1C(=O)c2ccc(C(=O)NCc3ccco3)cc2C1=O | n | n | n | n | n | n
CC(C)(C)NC(=S)NNC(=O)c1cccc(Br)c1 | n | n | n | n | n | n
O=C(NC1CCCCC1)C(c1ccc(F)cc1)N(Cc1cccs1)C(=O)CN1C(=O)c2ccccc2S1(=O)=O (centres undefined) | n | n | 59 | n | n | -75
Cc1ccc(C(=O)N/N=C2\CC3CC=CC23)c(C)c1 (centres undefined) | n | n | n | n | n | n
Cc1cccc(N2CC(C(=O)NC3CCCCCC3)CC2=O)c1C (centres undefined) | n | n | n | n | n | n
CCOC(=O)C1=CNS(=O)(=O)NC1c1ccc(C[C@H](NC(=O)CNC(=O)CCc2ccccc2)C(N)=O)cc1 (some centres undefined) | n | n | n | n | n | n
CCOc1ccccc1N1CCN(c2ncnc3scc(-c4ccc(OC)cc4)c23)CC1 | n | 59 | n | n | n | n
COc1cccc(-c2cnc3c(NC=O)cc(-c4ccc(O)c(OC)c4)cn23)c1 | n | 69 | n | x | n | n
CCOC(=O)C1=C(N)n2c(s/c(=C\c3cccs3)c2=O)=C(C(=O)OCC)C1c1cccs1 (centres undefined) | n | n | n | n | n | n
CCOC(=O)c1c(C)oc2c1C(=O)c1ccccc1C2=O | n | n | 76.5 | n | n | n
CC(CCc1ccccc1)NC(=O)c1ccc(C(=O)NC(C)CCc2ccccc2)cc1 (centres undefined) | n | 59 | n | n | n | n
Cc1cc(NC(=O)CSc2nnc3ccc(-c4ccc(F)cc4)nn23)no1 | n | n | n | n | n | n
C/C(=N\N(Cc1ccccc1)c1ccccc1)c1ccncc1 | n | n | 58 | n | n | -57
O=C(c1cccs1)C1CCCN(Cc2nc(Cc3ccccc3F)no2)C1 (centres undefined) | n | n | n | n | n | n
O=Nc1c(O)c2ccccc2c2ccccc12 | n | 96 | 89 | n | n | -88
O=C(Nc1ccc(F)c(F)c1)c1ccc(F)c(S(=O)(=O)N2CCC3(CC2)OCCO3)c1 | 84 | n | n | n | n | n
O=Cc1ccc(OCc2cccc(C(F)(F)F)c2)cc1O | n | n | n | n | n | n
C(=N\N1CCN(Cc2ccccc2)CC1)/c1ccc(-c2ccccc2)cc1 | 89.5 | n | n | n | n | n
CC(C)c1nnc(NC(=O)c2ccc(N3C(=O)CCC3=O)cc2)s1 | n | n | n | 85.5 | n | n

Screening results as filed in PubChem.
